# Data reported in PubChem BioAssay AID2685 (National Center for Advancing Translational Sciences (NCATS), 2010).
# “And” between values parts separate entries of the source, which are not always exact repeats. Equal values may be shown once. Screen size: about 320,000 compounds; about 2,100 (0.66%) were called active. Another 53% or so got no clear call; they are omitted. The call rests on the fitted dose curve; in most records, active means well fitted inhibition curve with a large enough effect in the signal ratio, with a control signal flat (not every such curve was filed as active); inconclusive means small, poorly fitted or top-dose-only effect, or effect the other way, or a change in a side signal; inactive means flat fitted curve, though single readings scatter; the % refers to the signal ratio. Shown is part of a subset that was picked to be rich in actives.
# Assay: qHTS Assay for Lipid Storage Modulators in Drosophila S3 Cells;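 on cell number change: cells counted by Cell Tracker Red CMTPX staining in the red channel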; on lipid storage change, negative = inhibition: on the % scale 0 is the no-effect control and ±100 the full control effect
# Details: BODIPY lipid droplet fluorescence, 18-24 h, cells fed with added oleic acid; cell number change: measured here: cell count max response; series mostly up to 46.1 µM; lipid storage change, negative = inhibition: at the top concentration
# In short: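 Drosophila S3 cells got compounds at several concentrations plus oleic acid (400 uM solution). Laser-scanning cytometry with 488 nm excitation read lipid droplets at 500-530 nm and cells at 575-640 nm. Percent activity was relative to 20 uM Triacsin C.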
# Potency means the concentration at half of the fitted maximal effect.
Structure (SMILES),Potency,cell number change [%],"lipid storage change, negative = inhibition",outcome
COc1ccc(/C=C(\C#N)C(=O)NCc2ccccc2)cc1,–,-4.49,3.79% (inactive),–
CN(c1ccc(C(=O)N2CCN(c3ccc(F)cc3)CC2)cc1)S(C)(=O)=O,–,–,–,inactive
COc1ccccc1Nc1nc(N)nc(CSC(=S)N2CCC(C)CC2)n1,–,8.57,15.2% (inactive),–
O=C(N/N=C/c1nn(-c2ccccc2)cc1-c1ccc(Cl)cc1)c1ccncc1,–,11.9,-4.31% (inactive),–
O=C(O)CSc1nnc(-c2ccccc2O)n1Cc1ccccc1,25.9 µM (active),0.192,–,–
CC(=O)NC(c1cccs1)c1cc(F)c2cccnc2c1O (stereo not drawn),8.4% and -17.4%,–,–,–
CC(C)Nc1nc(SC(C)C(=O)Nc2ccccc2)nc(N(C)C)n1 (stereo not drawn),8.2 µM (active),-27.6,–,–
CCCOc1cccc(C2/C(=C(/O)c3ccncc3)C(=O)C(=O)N2CCCN(C)C)c1 (stereo not drawn),–,-3.79,–,inactive
O=C(Nc1ccc(Cl)c(S(=O)(=O)N2CCOCC2)c1)c1ccc2c(c1)OCCO2,–,19.2,-7.25% (inactive),–
CC12CCC(=O)N1C(C(=O)NNC(=O)c1ccc(Cl)cc1)CS2 (stereo not drawn),–,25.5,-23.9% (inactive),–
CCOC(=O)N1CCN(S(=O)(=O)c2ccc(C)c(C)c2)CC1,–,–,–,inactive
CN1CCN(C(=O)CCn2c(=O)c3cccn3c3cccnc32)CC1,–,17.7,-18.5% (inactive),–
COc1ccc(N2CCN(C(=O)c3ccc4nc(N5CCCCC5)sc4c3)CC2)cc1,–,–,–,inactive
Cc1csc(NC(=O)CSc2nc(C(C)C)nc3ccccc23)n1,7.31 µM (active),6.52,–,–
CCCSc1nnc(NC(=O)CSc2nc3[nH]c(=O)cc(O)c3s2)s1,–,-1.41,-8.42% (inactive),–
CCCn1c(=O)c2sccc2n2c(CCCC(=O)NCc3ccco3)nnc12,29.1 µM (active),-3.77,–,–
O=C(CS(=O)(=O)Cc1ccccc1)NCc1ccco1,–,-5.74,-0.383% (inactive),–
Cc1ccc(CNC(=O)c2cc(C3CC3)nc3c2cnn3C(C)C)cc1,–,-11.5,–,inactive
CN(CCCC1CCCC1)C(=O)c1cc(COc2ccc(F)cc2F)on1,–,15.8,-23.9% (inactive),–
Cc1ccc(N2C(=O)C3C(C2=O)N2CCCN2C3c2ccccc2)cc1C (stereo not drawn),–,7.85,-5.4% (inactive),–
O=C(CNC(=O)c1cccc(-n2cnnn2)c1)Nc1ccc(F)c(F)c1,–,0.376,4.76% (inactive),–
CCOC(=O)c1c(C)[nH]c(C(=O)CN2C(=O)NC3(CCCC3)C2=O)c1C,–,-4.44,3.01% (inactive),–
CCN(CC(=O)NC1CCCC1)S(=O)(=O)c1ccc(C)cc1,–,–,–,inactive
O=C(O)c1ccc(NC(=O)C2CC=CCC2C(=O)O)cc1 (stereo not drawn),0.184 µM (active),3.62,–,–
O=C(Cc1cccs1)NCCn1ccc2ccccc21,–,–,17.3% (inactive),–

Structure (SMILES),Potency,cell number change [%],"lipid storage change, negative = inhibition",outcome
O=C(NCCCn1ccnc1)c1ccc2ccccc2c1,–,–,20% (inactive),–
Cc1cc(=O)oc2cc(Oc3ncccc3[N+](=O)[O-])ccc12,–,13.9,-0.796% (inactive),–
COc1ccc(CN2CC(C(=O)NCC3CCCO3)CC2=O)cc1 (stereo not drawn),–,14,0.667% (inactive),–
CCC(CC)C(=O)NCCc1cc2ccc(C)c(C)c2[nH]c1=O,–,–,–,inactive
COc1ccc(OCCCCOc2ccccc2Cl)cc1,–,0.395,–,inactive
Cc1nnsc1S(=O)c1ccccc1Cl (stereo not drawn),–,-9.44,14.1% (inactive),–
COC(=O)Cn1c(C(F)(F)F)nc2ccccc21,–,-24.1,-1.69% (inactive),–
O=C(Nc1ncccn1)c1ccc([N+](=O)[O-])o1,–,-11.9,-14.6% (inactive),–
CC(Sc1nc(N2CCOCC2)nc(N2CCOCC2)n1)C(=O)Nc1ccccc1 (stereo not drawn),–,-7.21,0.66% (inactive),–
O=C(O)CSC1c2ccccc2C(=O)N1Cc1ccccc1 (stereo not drawn),–,-11.8,11% (inactive),–
CC(NC(=O)C1CCCN(C(=O)N(C)C)C1)c1ccccc1 (stereo not drawn),25.9 µM (active),2.04,–,–
Cc1c(C(=O)N(C)Cc2ccccc2)oc2ccc(S(=O)(=O)N3CCCC3)cc12,–,-25.2,20.7% (inactive),–
O=C(O)c1c(Cl)nc2ccccn12,4.61 µM (active),-7.31,–,–
O=C1NC(c2ccccc2)=C(c2ccc3ccccc3n2)C(c2ccccc2)N1 (stereo not drawn),–,-0.112,9.51% (inactive),–
O=C(NCCN=C1NS(=O)(=O)c2ccccc21)c1ccncc1,–,-9.37,–,inactive
COCCn1c(SCC(=O)Nc2cc(C)on2)nc2c(c1=O)SC(C)C2 (stereo not drawn),–,9.04,15.1% (inactive),–
O=S(=O)(Nc1ccc(F)cc1)c1ccc(NS(=O)(=O)c2cccs2)cc1,3.66 µM (active),5.22,–,–
NC(=O)C1CCN(c2ccnc3cc(Cl)ccc23)CC1,–,-7.1,-18.4% (inactive),–
Cc1nn(CCCC(=O)NCc2ccco2)c(=O)c2nn(-c3ccccc3)c(C)c12,–,–,15.5% (inactive),–
Cc1ccc(CNC(=O)C2CCN(c3nnc(N4CCCC4=O)s3)CC2)cc1,–,24.8,-27.3% (inactive),–
O=C(CCN1C(=O)/C(=C\c2ccc(F)cc2)SC1=S)Nc1ccccc1,–,–,–,inactive
O=C(COc1ccc(Cl)cc1Cl)N/N=C/C1CC=CCC1 (stereo not drawn),1.84 µM (active),-11.9,–,–
COC(=O)C(Cc1ccccc1)NC(=O)CNC(=O)c1sc2ccccc2c1Cl (stereo not drawn),1.84 µM (active),-4.58,–,–
CCOc1ccccc1NS(=O)(=O)c1ccc2c(c1)N(C)CCO2,7.31 µM (active),-20.1,–,–
